Bioassay records from PubChem BioAssay.
RAM inhibit = inhibitors of the yeast RAM network | S. cerevisiae dse1pr::URA3 reporter, 5-FOA growth OD615, 2 d; analog-sensitive cbk1-as2 kinase mutant strain | inhibition, % at 50 µM | actives 1.8% (n = 190,000) | AID 868;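 active means inhibition above a set limit, 3 SD over mean compound inhibition, cut at about 8.4% in these data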;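 further: 0% = DMSO-only wells with no growth and 100% = 10 µM 1-NA-PP1 full growth; inhibition rescues growth on 5-FOA so higher OD means more RAM inhibition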
S1P4 agonist = agonists of human S1P4 receptor; AID 1509; O95977; activation, % at 4.98 µM; S1P4-expressing cell line, agonist reporter assay; actives 0.35% (n = 220,000); in the data active means activation above about 11%;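 further: 0% = DMSO vehicle and 100% = reference agonist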
S1P3 antag = antagonists of human S1P3 receptor; Q99500; CHO S1P3 NFAT-BLA reporter, FRET fluorescence, antagonist mode; inhibition, % at 4.98 µM; actives 0.27% (n = 170,000);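 active means inhibition above the plate cutoff, the mean inhibition of test wells on that plate plus 3 SD, cut at about 28% in these data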;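 further: cells challenged with S1P at its EC80 of 0.8 µM; blue over green emission ratio from cleaved BLA substrate after 4 h stimulation; 0% = S1P-stimulated wells and 100% = unstimulated DMSO-only wells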
S1P4 antag = blocks the human S1P4 receptor | inhibition, % at 4.98 µM | actives 0.26% (n = 220,000) | O95977 | S1P4-expressing cells, antagonist mode, reporter read-out; in the data active means inhibition above about 29%;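 further: 0% = wells stimulated with agonist and 100% = vehicle wells without agonist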
Cl transport mod = KCC2 (human) Cl- transport modulation; Q9H2X9; KCC2 cells, thallium flux FluoZin-2 fluorescence; B-score of Tl+ flux slope (higher = more flux/activation; lower = inhibition) at 10 µM; actives 2.2% (n = 190,000); AID 1456;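 active means thallium flux slope and its plate-corrected score both differing from the plate sample mean at a set confidence after two filtering rounds, in either direction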;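 further: slope of fluorescence scaled to starting intensity during 10 to 20 s after thallium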
Target sequence (Q9H2X9 whole entry, looked up): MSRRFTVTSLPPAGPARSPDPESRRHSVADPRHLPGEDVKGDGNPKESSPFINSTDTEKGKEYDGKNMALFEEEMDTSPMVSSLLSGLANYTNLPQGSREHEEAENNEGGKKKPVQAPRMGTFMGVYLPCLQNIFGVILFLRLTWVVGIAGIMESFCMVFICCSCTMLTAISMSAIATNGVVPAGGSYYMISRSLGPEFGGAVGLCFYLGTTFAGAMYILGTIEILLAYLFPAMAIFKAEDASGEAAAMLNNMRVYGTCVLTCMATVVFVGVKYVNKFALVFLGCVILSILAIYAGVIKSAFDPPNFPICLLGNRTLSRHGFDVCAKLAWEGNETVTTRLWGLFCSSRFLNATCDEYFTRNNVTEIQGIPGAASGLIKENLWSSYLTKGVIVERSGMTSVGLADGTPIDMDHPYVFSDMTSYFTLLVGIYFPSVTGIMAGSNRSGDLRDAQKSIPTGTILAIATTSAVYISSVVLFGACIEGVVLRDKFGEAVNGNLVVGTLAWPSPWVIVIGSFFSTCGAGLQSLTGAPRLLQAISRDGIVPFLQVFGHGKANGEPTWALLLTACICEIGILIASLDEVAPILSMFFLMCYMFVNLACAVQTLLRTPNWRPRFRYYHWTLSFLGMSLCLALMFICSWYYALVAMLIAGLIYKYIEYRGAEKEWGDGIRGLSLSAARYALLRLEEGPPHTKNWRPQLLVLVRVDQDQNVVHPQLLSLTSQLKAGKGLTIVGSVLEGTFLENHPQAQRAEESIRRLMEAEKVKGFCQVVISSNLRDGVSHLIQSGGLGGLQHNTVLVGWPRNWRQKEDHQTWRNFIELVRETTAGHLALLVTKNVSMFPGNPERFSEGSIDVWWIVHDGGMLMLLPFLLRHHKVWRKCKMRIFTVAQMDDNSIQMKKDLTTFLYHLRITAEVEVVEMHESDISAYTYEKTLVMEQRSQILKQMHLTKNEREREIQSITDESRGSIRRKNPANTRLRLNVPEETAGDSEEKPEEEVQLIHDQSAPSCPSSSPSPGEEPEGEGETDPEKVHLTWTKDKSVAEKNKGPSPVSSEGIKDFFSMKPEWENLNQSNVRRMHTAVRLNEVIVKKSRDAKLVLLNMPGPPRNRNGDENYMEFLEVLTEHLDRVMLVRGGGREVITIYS
ROMK primary = modulates human ROMK potassium channel activity | P48048 | Tet-inducible ROMK, thallium flux fluorescence; actives lie on both sides | B-score at 10 µM | actives 2% (n = 130,000) | AID 1918;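 active means signal ratio slope over the read window, or its plate-corrected B-score, at least 3 SD from the plate mean, either direction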;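 further: B-score of the F/F0 ratio slope over 7 to 12 s after thallium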
KCC2 secondary = KCC2 (human) modulation, secondary assay | HEK293-KCC2, thallium flux, FluoZin2 fluorescence; active compounds read high | normalised thallium flux (F/F0 slope) at 10 µM | actives 15% (n = 3,700) | shares compounds with Cl transport mod | AID 1713;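 active means thallium flux slope above the same plate's solvent-only control mean plus 3 SD; inconclusive means the two replicate wells disagree; inactive means no significant difference from solvent-only control wells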
KCC2 bumet counter = thallium flux despite bumetanide block in KCC2 cells, secondary assay 3 | shares compounds with Cl transport mod | HEK293-KCC2 + bumetanide/ouabain, thallium flux FluoZin2; active compounds read high | normalized thallium flux at 10 µM | actives 49% (n = 3,700);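 active means thallium entry rate above the same plate's blocked-transporter control wells by more than 3 SD; inconclusive means the two repeat wells disagree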;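 further: raw slope of fluorescence over initial fluorescence between 10 and 20 s after thallium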
KCC2 sec2 = confirmation of human KCC2 transport modulators. actives 23% (n = 3,700). shares compounds with Cl transport mod. normalized thallium flux at 10 µM. HEK293-KCC2, thallium flux FluoZin2 fluorescence; actives lie on both sides; F/F0 rise rate, 10–20 s post-thallium;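 active means thallium flux slope more than 3 SD above or below the plate's solvent-only control mean, mostly below; inconclusive means the two repeat wells disagreed; inactive means no significant shift from solvent-only controls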;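 further: raw slope with 0.1% DMSO as baseline and bumetanide as block control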
HEK counter1 = counter-screen for KCC2 modulators: effect in parental HEK293 cells; shares compounds with Cl transport mod; thallium flux FluoZin2, ouabain; baseline-ratio fluorescence slope, 10–20 s after thallium; thallium flux rate (normalised fluorescence) at 10 µM; actives 46% (n = 3,700); AID 1716;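 active means thallium flux rate significantly above the same plate's solvent-only control wells, beyond their mean plus 3 SD; inconclusive means the two replicate wells gave conflicting results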
KCC2 ouabain = KCC2 (human) modulation, ouabain retest. shares compounds with Cl transport mod. HEK293-KCC2, thallium flux FluoZin2 fluorescence; bidirectional: low = inhibitor, high = activator. raw Tl+ flux slope (below DMSO = inhibition, above = activation) at 10 µM. actives 48% (n = 3,700). AID 1717;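 active means thallium flux slope beyond 3 SD from same-plate DMSO control mean in most replicates, usually higher, sometimes lower; inconclusive means repeat tests gave conflicting results; inactive means no significant difference from controls in most replicates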;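 further: slope of initial-normalized fluorescence between seconds 10 and 20 after thallium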
HEK counter2 = parental HEK flux effect, counter-screen 2. thallium flux slope at 10 µM. AID 1718. actives 33% (n = 3,700). shares compounds with Cl transport mod. HEK293 parental, thallium flux FluoZin-2 fluorescence slope;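 active means thallium flux slope above the same plate's solvent-control mean plus 3 SD in both duplicate wells; inconclusive means duplicate wells that disagreed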;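 further: run without ouabain in cells lacking the KCC2 cotransporter; slope of fluorescence scaled to its starting value between 10 and 20 s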
The depositor's hits bear a star; ? = inconclusive; . = not tested or not shown. Hits are enriched below; roughly 5.1% of the tested compounds scored in any of these assays.

SMILES	RAM inhibit	S1P4 agonist	S1P3 antag	S1P4 antag	Cl transport mod	ROMK primary	KCC2 secondary	KCC2 bumet counter	KCC2 sec2	HEK counter1	KCC2 ouabain	HEK counter2
COc1ccc(C(=O)NC(=S)N2CCN(c3ccc([N+](=O)[O-])cc3)CC2)cc1	1.7	-0.2	5.8	-6.5	4.11*	.	0.00632	0.0124*	0.0316	0.0096*	0.0288*	0.0113*
Cc1[nH][nH]c(=O)c1C(c1ccc(-c2ccc(Cl)c(Cl)c2)o1)c1c(C)[nH][nH]c1=O	0.2	2.5	.	-20.3	-3.94*	-2.13	0.00695	0.00466	0.0224*	0.00741	0.015*	0.00931
CCCCOc1ccc(Cc2c(Cl)nc(SC)nc2N2CCOCC2)cc1	8.3	0.6	-9.2	-16.3	-0.605	0.532	.	.	.	.	.	.
N#CCCN(Cc1cccs1)C(=O)Nc1ccccc1	.	1.6	14.3	-5.8	0.522	0.504	.	.	.	.	.	.
Cc1noc(C)c1COC(=O)COc1ccc(C#N)cc1	2.2	1.7	-11.9	-4.9	0.0324	-0.0402	.	.	.	.	.	.
Cc1cc(C)c(NC(=O)NC(=O)c2cccc(F)c2)c(C)n1	1.5	4.3	9.4	0.5	-4.13*	0.149	0.0112	0.00598	0.0319	0.00796	0.019	?
C=CCNC(=S)Nc1sc2c(c1C#N)CCCC2	2.8	-1.6	-11.6	-0.6	13.1*	0.368	0.00653	0.0211*	0.0304	0.0178*	0.0272*	0.0124*
O=C(CN(c1ccccc1)S(=O)(=O)c1ccc(F)cc1)NC1CCS(=O)(=O)C1 (stereo unspecified)	2.4	-0.7	-8.1	5.5	0.13	0	.	.	.	.	.	.
COc1cc(/C=C2\SC(=O)NC2=O)ccc1Oc1ccc([N+](=O)[O-])cc1[N+](=O)[O-]	5.2	-0.3	-11.3	5.5	-4.19*	2.01	0.00745	0.0101*	0.0282	0.00715	0.0182	0.0115
O=C(C1COc2ccccc2O1)N1CCc2ccccc2C1 (stereo unspecified)	2.0	-0.8	.	-2.0	-1.11	0.839	.	.	.	.	.	.
CCc1nnc(NC(=O)CSc2nc3cc(OC)c(OC)cc3cc2C)s1	1.3	-0.1	-11.6	-10.8	-0.721	.	.	.	.	.	.	.
Cc1nc(N2CCN(Cc3ccccc3)CC2)c(C#N)c2c1COC(C)(C)C2	-1.3	-0.4	.	-1.6	-3.41*	0.572	0.00563	0.00302	0.021*	?	0.0109*	0.00931
CCN=C1S/C(=C\c2ccc(OCC)c(OC)c2)C(=O)N1CC	5.8	5.0	9.0	-4.6	-0.0197	.	.	.	.	.	.	.
CC(C)(C)c1cc(C(=O)NNC(=O)c2ccc(Cl)cc2)no1	.	-1.0	0.9	17.4	93.9*	.	0.0367*	0.103*	0.0498*	0.0571*	?	0.0255*
COc1ccc(CNC(=O)c2ccc(Br)o2)cc1	1.2	0.1	-12.1	8.7	0.284	0.104	.	.	.	.	.	.
O=C1C(=O)N(CC2CCCO2)C(c2ccco2)/C1=C(/O)c1ccc(F)cc1 (stereo unspecified)	3.4	0.4	-9.2	-10.0	-1.79	0.217	.	.	.	.	.	.
CSCCC(NC(C)=O)C(=O)Oc1ccc2c3c(c(=O)oc2c1)CCCC3 (stereo unspecified)	-0.2	-0.7	-6.8	-13.6	-0.854	.	.	.	.	.	.	.
N=C1SCC(=O)N1c1ncc(Cc2cccc(Cl)c2)s1	2.3	8.3	-21.4	20.0	8.07*	-0.301	?	0.0189*	0.032	0.0203*	0.0311*	?
COC(=O)C1=C(C)N=C2SC(C#N)=C(N)N2C1c1ccc(OCc2ccccc2)cc1 (stereo unspecified)	1.4	0.3	.	8.8	1.15	.	.	.	.	.	.	.
CN(C)S(=O)(=O)c1ccc(NC(=O)CSc2ncnc3ccccc23)cc1	0.8	-0.4	-19.7	3.4	-4.04*	.	0.00801	0.00655	0.0263*	0.00717	0.0149*	0.0113
CC(C)(NC(=O)c1cc(Cl)c2ccccc2c1O)C(=O)O	.	3.1	1.4	-21.5	-1.01	.	.	.	.	.	.	.
COc1ccc(C)cc1NS(=O)(=O)c1cccc2nonc12	-0.7	2.1	.	-19.3	6.52*	.	0.0111	0.0195*	0.0325	0.00751	0.0267	?
O=C(NN=C(Cc1ccccc1)Cc1ccccc1)c1ccccc1O	2.5	3.7	-5.0	-3.5	22.9*	0.884	?	0.0624*	0.05*	0.0365*	0.049*	0.0314*
COC(=O)C1=C(C)N(C2CCCCC2)C(=O)C1	-1.1	-1.1	.	5.1	6.24*	.	0.00699	0.0068	0.0288	0.00698	0.0189	0.00903
C(=N\Nc1nc(Nc2ccccc2)nc(N2CCCCC2)n1)/c1ccco1	-1.7	0.4	-1.2	-8.8	.	.	.	.	.	.	.	.
SMILES	RAM inhibit	S1P4 agonist	S1P3 antag	S1P4 antag	Cl transport mod	ROMK primary	KCC2 secondary	KCC2 bumet counter	KCC2 sec2	HEK counter1	KCC2 ouabain	HEK counter2
Cc1nc2ccccc2n1CC(O)COc1ccc(Br)cc1 (stereo unspecified)	0.0	0.9	4.9	-5.0	0.181	.	.	.	.	.	.	.
CCOP(=O)(c1ccc(N(C)C)cc1)C(O)c1ccc(Cl)cc1 (stereo unspecified)	0.1	0.2	5.8	-6.4	-4.95*	.	0.00813	0.0055	0.0348	0.00409	0.0199	0.0118
O=C(COC(=O)/C=C/c1ccco1)NCc1ccc2c(c1)OCO2	3.4	1.2	0.0	-14.8	-0.0761	-0.205	.	.	.	.	.	.
Cc1ccc(CCNC(=O)Cn2cccc2)cc1	-0.2	0.8	-33.6	-2.0	.	-0.634	0.0115	0.00641	0.0311	0.00784	0.0227	0.01
Cc1nc(CN(C)C(=O)c2cc(COc3ccc4ncccc4c3)on2)cs1	0.6	1.5	5.4	-22.9	-3.13	-1.11	.	.	.	.	.	.
CCOC(=O)c1c(C)[nH]c(C(=O)COC(=O)CNC(=O)c2ccc(Cl)cc2Cl)c1C	3.6	1.4	-2.7	-7.5	-0.253	.	.	.	.	.	.	.
O=C(Nc1nc2c(Br)cc(Br)cc2c(=O)s1)c1ccco1	.	1.6	-15.3	-10.3	17*	1.51	0.0268*	0.03*	0.0324	0.0397*	0.032*	0.0132*
COc1cc(/C=C2/C(=O)c3cccc([N+](=O)[O-])c3C2=O)c(Br)cc1O	1.3	-0.6	4.7	6.2	-4.67*	.	0.0106	0.00779	0.0331	0.00652	0.0185	0.0101
